# Assay results from ChEMBL document CHEMBL4808148, “HDAC6 screening dataset using tau-based substrate in an enzymatic assay yields selective inhibitors and activators” (2021).
# About 390 (7%) of roughly 5,600 compounds showed an effect of 50% or more. The list comes from a sample in which strong results are over-represented; it also holds similar structures and randomly drawn compounds.
# Key:
# [1] = biological target: T1, Protein deacetylase HDAC6 (Homo sapiens) (UniProt Q9UBN7); conditions: at 10 µM
# T1 sequence (whole entry): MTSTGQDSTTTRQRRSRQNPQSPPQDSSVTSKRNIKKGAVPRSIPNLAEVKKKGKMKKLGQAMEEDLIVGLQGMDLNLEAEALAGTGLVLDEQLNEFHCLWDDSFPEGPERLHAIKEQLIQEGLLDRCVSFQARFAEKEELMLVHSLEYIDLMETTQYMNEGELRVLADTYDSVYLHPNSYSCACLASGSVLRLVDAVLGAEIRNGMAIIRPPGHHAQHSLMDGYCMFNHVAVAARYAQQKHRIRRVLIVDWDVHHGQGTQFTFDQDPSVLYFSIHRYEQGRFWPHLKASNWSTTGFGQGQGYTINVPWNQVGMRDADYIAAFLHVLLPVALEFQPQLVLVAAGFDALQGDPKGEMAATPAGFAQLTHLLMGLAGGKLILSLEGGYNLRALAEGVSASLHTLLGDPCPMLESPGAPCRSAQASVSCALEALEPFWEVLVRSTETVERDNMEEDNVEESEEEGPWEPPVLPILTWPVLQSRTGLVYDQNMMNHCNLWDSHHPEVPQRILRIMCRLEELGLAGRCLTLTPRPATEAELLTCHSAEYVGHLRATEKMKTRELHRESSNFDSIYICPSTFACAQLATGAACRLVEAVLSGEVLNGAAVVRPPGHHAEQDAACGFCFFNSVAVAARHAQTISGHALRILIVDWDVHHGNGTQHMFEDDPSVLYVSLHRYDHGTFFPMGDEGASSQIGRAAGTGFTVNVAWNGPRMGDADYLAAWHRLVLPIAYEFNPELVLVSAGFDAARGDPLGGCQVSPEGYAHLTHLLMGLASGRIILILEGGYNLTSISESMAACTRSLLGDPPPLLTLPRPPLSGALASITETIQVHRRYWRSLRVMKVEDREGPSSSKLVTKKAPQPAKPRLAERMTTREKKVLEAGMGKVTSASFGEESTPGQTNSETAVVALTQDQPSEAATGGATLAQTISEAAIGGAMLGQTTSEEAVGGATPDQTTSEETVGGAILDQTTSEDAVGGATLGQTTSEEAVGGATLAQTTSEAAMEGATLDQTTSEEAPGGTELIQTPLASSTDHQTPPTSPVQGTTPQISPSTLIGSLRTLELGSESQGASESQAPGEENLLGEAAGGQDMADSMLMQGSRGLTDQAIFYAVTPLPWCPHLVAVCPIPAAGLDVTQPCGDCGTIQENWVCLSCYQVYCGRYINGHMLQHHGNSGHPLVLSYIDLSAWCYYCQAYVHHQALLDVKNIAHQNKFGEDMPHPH
# [2] = biological target: Protein deacetylase HDAC6 (Homo sapiens) (UniProt Q9UBN7); conditions: at 10 µM; remark: listed apart in the source
compound,measurement,setting,value
CN(C)C(=O)CCSC(SCCC(=O)O)c1cccc(/C=C/c2ccc3ccc(Cl)cc3n2)c1 (stereo not drawn),inhibition,[1],10.8%
NC(=O)c1[nH]cnc1O,inhibition,[1],3.67%
Cc1nc(N(C)C(=O)Cc2ccc(-c3ccccn3)cc2)sc1S(N)(=O)=O,inhibition,[1],23.9%
COc1cn(-c2ccc(-n3cccn3)cc2F)nc(-c2ccnn2-c2ccccc2)c1=O,inhibition,[1],0%
Cc1ccccc1N1CCN(S(=O)(=O)CC23CCC(C[C@@H]2NC(=O)[C@@H](N)CCS(C)(=O)=O)C3(C)C)CC1 (stereo partly drawn),inhibition,[1],2.99%
CC(C)(C)c1ccc(O)cc1,inhibition,[1],17.6%
COC(=O)N1CC[C@@H]2[C@H]1CCC[C@@]2(O)C#Cc1cccc(C)c1,inhibition,[1],29.3%
CCOC(=O)[C@@](C)(N)Cc1ccc(O)c(O)c1,inhibition,[1],35%
CCC[N+]12C3C[C@H](C4C(O)[C@]5(C[C@@H]41)c1ccccc1N(C)[C@@H]35)[C@H](CC)[C@H]2O (stereo partly drawn),inhibition,[1],26.3%
CC(O)C(CO)NC(=O)C1CSSCC(NC(=O)C(N)Cc2ccccc2)C(=O)NC(Cc2ccccc2)C(=O)NC(Cc2c[nH]c3ccccc23)C(=O)NC(CCCCN)C(=O)NC(C(C)O)C(=O)N1 (stereo not drawn),inhibition,[1],19.6%
"NYSTATIN, CHEMBL5465559",inhibition,[2],30.5%
CCc1nc(C)ccc1O,inhibition,[1],3.81%
O=C(Nc1cc(-c2ccccc2)nn1-c1ccccc1)c1ccc([N+](=O)[O-])cc1,inhibition,[1],23%
NC(=O)c1ncn([C@@H]2O[C@H](CO)[C@@H](O)[C@H]2O)n1,inhibition,[1],-7.83%
Oc1cc(CNC(=S)/C=C/c2cc(O)c(O)c(Br)c2)cc(O)c1O,inhibition,[1],36%
CCCCCCCCCCCCCCCC(=O)OCCC1CCN(CCCN2c3ccccc3Sc3ccc(S(=O)(=O)N(C)C)cc32)CC1,inhibition,[1],9.91%
Cc1nc2ccc(-n3ncc(C(=O)c4cc5ccccc5[nH]4)c3N)cc2[nH]1,inhibition,[1],100%
Cc1c(CN(C)C(=O)/C=C/c2cnc3c(c2)CCC(=O)N3)oc2ccccc12,inhibition,[1],77.1%
CC(C)C(=O)SCCCCC[C@H](NC(=O)OC(C)(C)C)C(=O)NC12CC3CC(CC(C3)C1)C2,inhibition,[1],52%
CC(=O)O[C@]1(C(C)=O)CC[C@H]2[C@@H]3C=CC4=CC(=O)CC[C@]4(C)[C@H]3CC[C@@]21C,inhibition,[1],31.5%
O=C(Nc1cnc(Cl)nc1)c1ccc(F)c(F)c1,inhibition,[1],8.67%
O=C(Nc1ccc(C(F)(F)F)cn1)N1CCN(c2ncccc2C(F)(F)F)CC1,inhibition,[1],-6.44%
CC(C)c1nnc(-c2ccc(-c3ccccc3)nc2)n1-c1cccc2nonc12,inhibition,[1],4.02%
C[C@H](Cc1ccc2c(c1)OC(C(=O)O)(C(=O)O)O2)NC[C@H](O)c1cccc(Cl)c1,inhibition,[1],16.3%
CC(C)Nc1nc2cc(Cl)c(Cl)cc2n1[C@H]1O[C@@H](CO)[C@H](O)[C@@H]1O,inhibition,[1],82.2%
Cn1ncnc1COc1nn2c(-c3c(F)cccc3F)nnc2cc1C1CCC1,inhibition,[1],3.27%
O/N=C/c1cc[n+](COC[n+]2ccc(/C=N/O)cc2)cc1,inhibition,[1],-4.53%
Cc1cccc(Oc2cnc(=O)[nH]c2)c1,inhibition,[1],16.9%
Cn1cccc1/C=C1\C(=O)NC(=O)c2ccccc21,inhibition,[1],61.5%
CC(C)OC(=O)CNC(=O)[C@H](CS)NC(=O)CC[C@H](N)C(=O)O,inhibition,[1],45.1%
NC(=O)NCCN1CCN(c2cccc(C(F)(F)F)c2)CC1,inhibition,[1],22%
CC(C)COC(=O)c1ccc(N)cc1,inhibition,[1],82.8%
COc1cccc2c1C(=O)c1c(O)c3c(c(O)c1C2=O)C[C@@](O)(C(=O)CO)C[C@@H]3O[C@H]1C[C@H](N)[C@H](O[C@@H]2CCCCO2)[C@H](C)O1,inhibition,[1],92.2%
c1cc(Nc2cc(C3CC3)n[nH]2)nc(Nc2ccc3[nH]cnc3c2)n1,inhibition,[1],77.3%
CCN1CCCC(OC(=O)C(c2ccccc2)c2ccccc2)C1 (stereo not drawn),inhibition,[1],-1.02%
C[C@@H]1COC(Nc2ccc3ncnc(Nc4ccc(OCc5nccs5)c(Cl)c4)c3c2)=N1,inhibition,[1],62.5%
O=C1CCC(c2ccccc2)(C2CCN(Cc3ccc(I)cc3)CC2)C(=O)N1 (stereo not drawn),inhibition,[1],-1.98%
CCNCc1cc(C(C)(C)C)c(O)c(C(C)(C)C)c1,inhibition,[1],36.2%
Cc1cc(C)c(NC(=O)N(Cc2ccc3c(c2)Cc2ccccc2-3)C2CCCCCC2)c(C)c1,inhibition,[1],0.9%
CN1CCC2=C(C1)C(c1ccccc1)c1ccccc12 (stereo not drawn),inhibition,[1],-8.99%
C[C@H](CCC(=O)O)[C@H]1CC[C@H]2[C@@H]3C(=O)C[C@@H]4CC(=O)CC[C@]4(C)[C@H]3CC(=O)[C@]12C,inhibition,[1],-6.77%
O=C(O)C1CCC(c2cc3cccnc3c(-c3cccc(F)c3)n2)CC1 (stereo not drawn),inhibition,[1],-5.88%
"MONOCTANOIN, CHEMBL6066833",inhibition,[2],-5.59%
CCc1ccc(C2=CC(C)(C)Sc3ccc(C#Cc4ccc(C(=O)O)cc4)cc32)cc1,inhibition,[1],63%
c1ccc(CCNc2nc(-c3ccccc3)cs2)cc1,inhibition,[1],79.1%
CC(C)C(N)=O,inhibition,[1],26.5%
O=C(O)Cc1ccc(OCc2ccccc2)c(Cl)c1,inhibition,[1],-0.75%
CCC(=O)c1ccc(OCC(O)CN2CCN(c3ccccc3)CC2)cc1 (stereo not drawn),inhibition,[1],19.9%
N=C1CCCN1Cc1[nH]c(=O)[nH]c(=O)c1Cl,inhibition,[1],55.5%
COc1cccc2c1C(=O)c1c(O)c3c(c(O)c1C2=O)C[C@@](O)(C(=O)CO)C[C@@H]3O[C@H]1C[C@H](N2CCO[C@H](OC)C2)[C@H](O)[C@H](C)O1,inhibition,[1],43.2%
Cc1ccc(C)c(C(O)CNC(C)C)c1 (stereo not drawn),inhibition,[1],7.8%
CC(=O)NCCNc1cc(Cl)nn2c(-c3cccc(S(=O)(=O)N(C)C)c3)c(C)nc12,inhibition,[1],15.6%
CCCC(=O)c1cc(F)ccc1OCC(O)CNC(C)(C)C (stereo not drawn),inhibition,[1],-1.16%
COc1ccc(Nc2ccn(-c3ccccc3)n2)cc1,inhibition,[1],101%
O=C1N[C@H](C(=O)O)CS1,inhibition,[1],9.69%
CNC(=O)Oc1cccc2ccccc12,inhibition,[1],25.3%
CC(C)Cc1ccc(C(C)C(=O)NCCO)cc1 (stereo not drawn),inhibition,[1],5.6%
C[C@H](CCC(=O)O)[C@H]1CC[C@H]2[C@@H]3[C@@H](O)C[C@@H]4C[C@H](O)CC[C@]4(C)[C@H]3CC[C@]12C,inhibition,[1],62.8%
CCO[C@@H]1OC(=O)C[C@@H]1NC(=O)[C@@H]1CCCN1C(=O)[C@@H](NC(=O)c1ccc(N)c(Cl)c1)C(C)(C)C,inhibition,[1],12.6%
CCCCC(F)(F)[C@@]1(O)CC[C@H]2[C@@H](CC(=O)[C@@H]2CCCCCCC(=O)O)O1,inhibition,[1],26.8%
CNc1ccc([N+](=O)[O-])cc1-n1cnc(-c2ccc(C(F)(F)F)cc2)c1,inhibition,[1],-2.07%
CCCOC(=O)c1ccccc1,inhibition,[1],8.38%
Cc1ccccc1OCC(O)CNCCOc1ccc(C(N)=O)cc1 (stereo not drawn),inhibition,[1],0.61%
O=C1N[C@@H]2[C@@H](O)[C@@H](O)[C@H](O)[C@@H](CO)N2C1=O,inhibition,[1],-6.81%
Oc1ncc(N(CCCl)CCCl)c(O)n1,inhibition,[1],2.6%
C#CC[C@H](c1nc2cc(Cl)ccc2c(=O)n1Nc1ccccc1)N(CCCN)C(=O)c1cccc(Cl)c1F,inhibition,[1],11.7%
CC(C)(C)c1[nH]cnc1/C=c1\[nH]c(=O)/c(=C/c2ccccc2)[nH]c1=O,inhibition,[1],77.4%
COC1(C[S+]([O-])c2ccccc2)CCN(CCc2c[nH]c3ccc(F)cc23)CC1 (stereo not drawn),inhibition,[1],4.5%
"MERBROMIN, CHEMBL3833381",inhibition,[2],65.3%
CCNC(=O)[C@@H]1CCCN1C(=O)[C@H](CCCNC(=N)N)NC(=O)[C@H](CC(C)C)NC(=O)[C@@H](C)NC(=O)[C@H](Cc1ccc(O)cc1)NC(=O)[C@H](CO)NC(=O)[C@H](Cc1c[nH]c2ccccc12)NC(=O)[C@H](Cc1cnc[nH]1)NC(=O)[C@@H]1CCC(=O)N1,inhibition,[1],41.1%
O=C(Nc1cccc(Cl)c1)c1ccccn1,inhibition,[1],104%
CN1CCN(c2ccc3ccccc3n2)CC1,inhibition,[1],44.6%
CC[C@H](C)[C@H]1O[C@]2(C=C[C@@H]1C)C[C@@H]1C[C@@H](C/C=C(\C)[C@@H](O[C@H]3C[C@H](OC)[C@@H](O[C@H]4C[C@H](OC)[C@@H](O)[C@H](C)O4)[C@H](C)O3)[C@@H](C)/C=C/C=C3\CO[C@@H]4[C@H](O)C(C)=C[C@@H](C(=O)O1)[C@]34O)O2,inhibition,[1],-4.72%
Brc1cc2c(cc1[C@@H]1Nc3ccccc3[C@@H]3C=CC[C@@H]31)OCO2.Brc1cc2c(cc1[C@H]1Nc3ccccc3[C@H]3C=CC[C@H]31)OCO2,inhibition,[1],2.38%
CO[C@@H]1[C@H](O)[C@@H](CO)O[C@H]1n1cnc2c(NC3CCCCC3)ncnc21,inhibition,[1],13.2%
C[C@@H](C1=C(CCN(C)C)Cc2ccccc21)c1ccccn1,inhibition,[1],-1.4%
CCCCCCCCCCCCC/C=C/[C@@H](O)[C@@H](N)COP(=O)([O-])OCC[N+](C)(C)C,inhibition,[1],23.4%
CN1CC[C@@H](NC(=O)Nc2ccc(C#N)cc2)C[C@@H]1c1nc2ccccc2[nH]1,inhibition,[1],-9.46%
C/C(=C(/CCOC(=O)C(C)C)SS/C(CCOC(=O)C(C)C)=C(\C)N(C=O)Cc1cnc(C)nc1N)N(C=O)Cc1cnc(C)nc1N,inhibition,[1],9.58%
CCOC(=O)C12CC1/C(=N\O)c1ccccc1O2 (stereo not drawn),inhibition,[1],38.5%
Cc1nc2c(c(=O)[nH]1)CSCC2,inhibition,[1],36%
CN1CCC(c2c[nH]c3ccc(O)cc23)CC1,inhibition,[1],5.85%
COc1cc(NC(=O)c2cccc(-n3cc(NC(=O)Nc4cccc(C)c4)cn3)c2)cc(OC)c1OC,inhibition,[1],0.29%
O=C(Nc1ccc(S(=O)(=O)C(F)(F)F)cc1)C1=CCN(c2ncccc2C(F)(F)F)CC1,inhibition,[1],8.48%
Cn1cncc1[C@@](N)(c1ccc(Cl)cc1)c1ccc2c(c1)c(-c1cccc(Cl)c1)cc(=O)n2C,inhibition,[1],-5.64%
CN1CCN(c2ccc3[nH]c(-c4ccc5[nH]c(-c6ccc(O)cc6)nc5c4)nc3c2)CC1,inhibition,[1],64%
Cc1nc(Cn2cnc3c2c(=O)n(C)c(=O)n3C)no1,inhibition,[1],24.3%
Brc1c(Br)c(Br)c2[nH]nnc2c1Br,inhibition,[1],55.5%
CC(C)(CO)CCCCCCC(C)(C)CO,inhibition,[1],17.3%
COC1/C=C/OC2(C)Oc3c(C)c(O)c4c(O)c(c(/C=N/N=C/N5CCCCC5)c(O)c4c3C2=O)NC(=O)/C(C)=C\C=C\C(C)C(O)C(C)C(O)C(C)C(OC(C)=O)C1C (stereo not drawn),inhibition,[1],5.78%
CCn1c(=O)n(C2=C(CO)CN(CC3CCCCCCC3)CC2)c2ccccc21,inhibition,[1],-8.59%
O=C(/C=C/c1ccc2ccc(C(F)(F)F)cc2n1)c1ccncc1,inhibition,[1],36.8%
Nc1ccn([C@H]2CO[C@@H](CO)S2)c(=O)n1,inhibition,[1],9.97%
Cc1cc(Nc2ncnc3ccc(-c4ccc(CNCCS(C)(=O)=O)o4)cc23)ccc1Oc1ccn2ncnc2c1,inhibition,[1],2.93%
O=C(O)C1CSCN1 (stereo not drawn),inhibition,[1],8.04%
CN1CC[C@@]2(C)c3cc(OC(=O)Nc4ccccc4)ccc3N(C)[C@@H]12,inhibition,[1],54%
Cc1cc(SCc2sc(-c3ccc(C(F)(F)F)c(F)c3)nc2C)ccc1OCC(=O)O,inhibition,[1],66.5%
Oc1ccccc1,inhibition,[1],7.92%
